Measured values: PubChem BioAssay
Activity calls are given as the source filed them.

Columns and labels:
[1] = tested on: Plasmodium falciparum Sir2 (PF13_0152, Sir2A); experiment: Plasmodium falciparum Sir2A binding compounds – biochemical, small-molecule microarray, 635 nm fluorescence, primary screen (AID 1098); details: fluorescence 635 nm, higher = more signal;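 further: score merges spot fluorescence intensity with its signal-to-noise ratio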
[2] = probe aDKK1 binding to arrayed compounds – biochemical, biotinylated probe, 635/667 nm fluorescence, primary screen (AID 1099); details: small-molecule microarray, higher = more signal;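 further: score merges 667nm spot fluorescence with signal to noise across triplicate slides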
[3] = probe aCHRDL2 binding to arrayed compounds – biochemical, biotinylated probe, 635/667 nm fluorescence, primary screen (AID 1100); details: small-molecule microarray, higher = more signal
[4] = change in splice reporter luminescence, either direction, cell-based, HEK293, spliceosome inhibition project, primary screen (AID 1101); details: HEK293 splicing luciferase reporter, 24 h, higher = more signal, called active from +8 up or from −8 down;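 further: HEK293 cells carrying a splicing-competent luciferase reporter gene; test concentration not given here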
[5] = target: Fibroblast growth factor 10 (Homo sapiens) (UniProt O15520); experiment: compounds binding fibroblast growth factor 10 – biochemical, small-molecule microarray, 635 nm fluorescence, primary screen (AID 1102); details: FGF10 binding, fluorescence 635 nm, higher = more signal
Chain of Fibroblast growth factor 10 (Homo sapiens) (O15520 whole entry, looked up): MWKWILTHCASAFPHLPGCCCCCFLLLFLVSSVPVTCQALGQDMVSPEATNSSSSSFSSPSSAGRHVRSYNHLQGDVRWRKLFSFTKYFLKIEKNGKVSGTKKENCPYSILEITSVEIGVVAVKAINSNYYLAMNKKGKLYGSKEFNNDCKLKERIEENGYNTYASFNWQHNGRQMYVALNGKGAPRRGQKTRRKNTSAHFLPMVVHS

[6] = tested on: glycogen synthase kinase-3 (GSK3A per assay name; protocol says GSK3B); experiment: compounds binding glycogen synthase kinase-3 – biochemical, small-molecule microarray, 635 nm fluorescence, GSK3A, primary screen (AID 1103); details: fluorescence 635 nm, higher = more signal; further: the record names both GSK3A and GSK3B
[7] = target: Epidermal growth factor receptor (Homo sapiens) (UniProt P00533); experiment: compounds binding epidermal growth factor receptor – biochemical, small-molecule microarray, 635 nm fluorescence, primary screen (AID 1104); details: EGFR binding, higher = more signal;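 further: score merges 667 nm emission intensity with spot signal to noise over triplicate slides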
Chain of Epidermal growth factor receptor (Homo sapiens) (P00533 whole entry, looked up): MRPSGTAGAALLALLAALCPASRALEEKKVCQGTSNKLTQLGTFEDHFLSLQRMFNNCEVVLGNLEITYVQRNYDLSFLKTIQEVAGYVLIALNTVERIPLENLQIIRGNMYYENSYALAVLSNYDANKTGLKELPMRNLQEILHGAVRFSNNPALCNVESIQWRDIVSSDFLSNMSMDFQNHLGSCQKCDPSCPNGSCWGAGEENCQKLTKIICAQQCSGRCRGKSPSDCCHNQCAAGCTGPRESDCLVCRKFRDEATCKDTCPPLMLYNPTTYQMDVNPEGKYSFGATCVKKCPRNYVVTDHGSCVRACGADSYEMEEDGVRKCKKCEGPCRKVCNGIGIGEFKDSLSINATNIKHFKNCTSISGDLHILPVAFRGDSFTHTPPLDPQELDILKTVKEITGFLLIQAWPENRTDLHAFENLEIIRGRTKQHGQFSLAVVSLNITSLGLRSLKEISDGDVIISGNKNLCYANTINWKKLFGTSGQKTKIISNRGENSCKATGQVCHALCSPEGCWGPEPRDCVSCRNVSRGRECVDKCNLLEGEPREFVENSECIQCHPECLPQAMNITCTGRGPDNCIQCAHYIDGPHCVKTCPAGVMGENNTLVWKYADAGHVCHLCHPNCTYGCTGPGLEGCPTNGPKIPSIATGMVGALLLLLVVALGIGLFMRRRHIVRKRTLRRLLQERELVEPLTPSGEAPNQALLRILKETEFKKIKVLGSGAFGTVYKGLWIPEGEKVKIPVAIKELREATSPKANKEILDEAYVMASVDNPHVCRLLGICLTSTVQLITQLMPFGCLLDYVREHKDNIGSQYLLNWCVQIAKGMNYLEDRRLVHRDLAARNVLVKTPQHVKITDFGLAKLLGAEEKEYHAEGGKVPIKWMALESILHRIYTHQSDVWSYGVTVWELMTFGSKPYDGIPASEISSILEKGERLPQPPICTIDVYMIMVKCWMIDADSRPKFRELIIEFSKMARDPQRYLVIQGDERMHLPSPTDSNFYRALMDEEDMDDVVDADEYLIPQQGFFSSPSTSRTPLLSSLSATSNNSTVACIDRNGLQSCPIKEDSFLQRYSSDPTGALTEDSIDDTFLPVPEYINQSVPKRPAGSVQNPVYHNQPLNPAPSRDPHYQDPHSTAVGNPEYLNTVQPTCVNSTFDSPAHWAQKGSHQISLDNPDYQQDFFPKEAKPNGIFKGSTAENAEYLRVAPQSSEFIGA

[8] = target: Follistatin-related protein 3 (Homo sapiens) (UniProt O95633); experiment: compounds binding follistatin-related protein 3 – biochemical, small-molecule microarray, 635 nm fluorescence, primary screen (AID 1105); details: FSTL3 binding, higher = more signal;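 further: score merges emission near 667 nm and signal to noise per printed spot across three slides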
Chain of Follistatin-related protein 3 (Homo sapiens) (O95633 whole entry, looked up): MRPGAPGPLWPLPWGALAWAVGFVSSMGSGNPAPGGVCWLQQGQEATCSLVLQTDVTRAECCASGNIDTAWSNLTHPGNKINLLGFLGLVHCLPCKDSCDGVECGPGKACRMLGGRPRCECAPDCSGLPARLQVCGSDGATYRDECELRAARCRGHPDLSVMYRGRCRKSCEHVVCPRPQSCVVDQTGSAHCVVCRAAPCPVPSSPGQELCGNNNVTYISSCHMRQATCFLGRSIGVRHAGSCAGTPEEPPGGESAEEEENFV

[9] = target: Dickkopf-related protein 1 (Homo sapiens) (UniProt O94907); experiment: small molecules binding DKK1 protein – biochemical, small-molecule microarray, 635 nm fluorescence scan, primary screen (AID 1106); details: higher = more signal;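 further: score merges emission near 667 nm with signal to noise over three replicate slides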
Chain of Dickkopf-related protein 1 (Homo sapiens) (O94907 whole entry, looked up): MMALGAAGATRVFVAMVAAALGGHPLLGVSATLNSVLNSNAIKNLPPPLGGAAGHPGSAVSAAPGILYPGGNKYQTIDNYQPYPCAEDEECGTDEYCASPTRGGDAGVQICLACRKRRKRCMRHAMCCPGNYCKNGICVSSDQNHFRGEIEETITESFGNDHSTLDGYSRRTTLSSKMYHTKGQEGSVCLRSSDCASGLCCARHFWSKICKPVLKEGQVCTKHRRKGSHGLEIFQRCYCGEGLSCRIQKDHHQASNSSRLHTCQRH

[10] = tested on: Inhibin beta A chain (activin A); experiment: small molecules binding activin A – biochemical, small-molecule microarray, 635 nm fluorescence scan, primary screen (AID 1107); details: INHBA, higher = more signal;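 further: mouse activin A protein probed at 4.33 µg/mL on printed slides; score merges bound-protein fluorescence near 667 nm with spot signal-to-noise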
[11] = tested on: Human papillomavirus type 1a protein E7 (residues 44-93); experiment: small molecules binding HPV E7 44-93 – biochemical, small-molecule microarray, residues 44-93, 635 nm fluorescence, primary screen (AID 1108); details: fluorescence 635 nm, higher = more signal;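 further: E7 fragment applied at 1 µg/mL in TBST for 1 h at 4 C; score combines spot fluorescence with its signal to noise ratio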
[12] = hepatitis C replication reporter changes, two-sided – Huh7 cells, luciferase reporter, HCV replication inhibitor project, primary screen (AID 1109); details: Huh7 HCV replicon luciferase reporter, 48 h; higher = more signal;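 further: huh7 hepatoma cells harbouring a luciferase neomycin HCV replicon reporter; luciferase luminescence as measure of HCV replicon replication; test concentration not given here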
[13] = target: Left-right determination factor 2 (Homo sapiens) (UniProt O00292); experiment: small molecules binding LEFTY2 protein – biochemical, small-molecule microarray, 635 nm fluorescence scan, primary screen (AID 1110); details: higher = more signal
Chain of Left-right determination factor 2 (Homo sapiens) (O00292 whole entry, looked up): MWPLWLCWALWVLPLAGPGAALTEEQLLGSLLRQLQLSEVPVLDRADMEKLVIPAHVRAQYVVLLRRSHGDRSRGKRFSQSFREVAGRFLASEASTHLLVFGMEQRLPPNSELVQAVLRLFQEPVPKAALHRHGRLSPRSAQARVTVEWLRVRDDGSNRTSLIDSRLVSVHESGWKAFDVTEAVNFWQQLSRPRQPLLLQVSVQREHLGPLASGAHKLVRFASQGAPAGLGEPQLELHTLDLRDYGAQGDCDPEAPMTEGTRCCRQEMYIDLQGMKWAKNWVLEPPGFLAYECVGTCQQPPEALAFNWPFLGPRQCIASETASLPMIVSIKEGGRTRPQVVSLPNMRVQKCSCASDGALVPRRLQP

[14] = target: Calmodulin-1 (Homo sapiens) (UniProt P0DP23); experiment: small molecules binding calmodulin-1 with EGTA – biochemical, small-molecule microarray, Cy5-labelled CALM1, profiling panel (AID 1111); details: Cy5-CALM1 binding fluorescence, higher = more signal;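 further: labelled calmodulin applied in Tris saline Tween buffer holding calcium plus EGTA and DTT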
[15] = target: Calmodulin-1 (Homo sapiens) (UniProt P0DP23); experiment: small molecules binding Ca-loaded calmodulin-1 – biochemical, small-molecule microarray, Cy5-labelled CALM1, plus calcium, artefact control for SMM control-protein annotation, profiling panel (AID 1112); details: Cy5-CALM1 binding fluorescence, higher = more signal;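 further: score merges spot fluorescence with signal to noise from triplicate slides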
[16] = probe aWnt5a binding to arrayed compounds – biochemical, biotinylated probe, 635/667 nm fluorescence, primary screen (AID 1113); details: small-molecule microarray, higher = more signal;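 further: score merges 667 nm fluorescence intensity with signal-to-noise per printed feature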
[17] = probe aShh binding to arrayed compounds – biochemical, biotinylated probe, 635/667 nm fluorescence, primary screen (AID 1114); details: small-molecule microarray, higher = more signal;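 further: probe is biotin-labelled aShh protein from a stem cell growth factor screen; measures binding of labelled protein to compounds printed on the slide; score merges feature fluorescence at 667 nm with signal-to-noise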
[18] = probe aNog binding to arrayed compounds – biochemical, biotinylated probe, 635/667 nm fluorescence, primary screen (AID 1115); details: small-molecule microarray, higher = more signal;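 further: probe is biotinylated aNog protein used at 0.15 µg/mL for 1 h at 4 C; z-score combines 667 nm fluorescence of each spot with its signal to noise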
[19] = target: Torsin-1A-interacting protein 1 (Homo sapiens) (UniProt Q5JTV8); experiment: compound microarray binding of lysate hLAP1 – cell lysate, small-molecule microarray, COS7 lysate, 635/667 nm fluorescence, primary screen (AID 1116); details: 635 nm fluorescence, higher = more signal
Chain of Torsin-1A-interacting protein 1 (Homo sapiens) (Q5JTV8 whole entry, looked up): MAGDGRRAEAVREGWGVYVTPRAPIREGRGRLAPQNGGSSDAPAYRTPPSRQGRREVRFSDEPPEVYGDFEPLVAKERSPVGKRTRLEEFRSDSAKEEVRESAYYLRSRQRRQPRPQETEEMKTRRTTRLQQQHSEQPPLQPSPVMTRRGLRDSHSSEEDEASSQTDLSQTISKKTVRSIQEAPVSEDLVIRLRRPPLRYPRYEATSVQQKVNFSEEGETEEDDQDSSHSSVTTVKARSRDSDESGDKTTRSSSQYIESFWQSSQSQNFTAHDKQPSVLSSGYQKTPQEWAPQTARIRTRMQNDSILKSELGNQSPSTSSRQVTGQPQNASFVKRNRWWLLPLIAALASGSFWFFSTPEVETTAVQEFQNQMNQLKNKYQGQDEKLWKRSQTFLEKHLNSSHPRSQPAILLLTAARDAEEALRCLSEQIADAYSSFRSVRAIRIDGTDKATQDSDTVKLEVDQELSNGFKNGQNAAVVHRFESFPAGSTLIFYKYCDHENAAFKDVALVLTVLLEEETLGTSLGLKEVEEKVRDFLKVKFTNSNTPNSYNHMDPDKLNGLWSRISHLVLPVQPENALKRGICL

[20] = target: Alpha-bungarotoxin (Bungarus multicinctus) (UniProt P60615); experiment: compounds binding labelled alpha-BTX control protein – biochemical, small-molecule microarray, Alexa647 label, 635/667 nm fluorescence, artefact control for SMM control protein annotation, profiling panel (AID 1117); details: alpha-BTX-A647 binding fluorescence, higher = more signal
Chain of Alpha-bungarotoxin (Bungarus multicinctus) (P60615 whole entry, looked up): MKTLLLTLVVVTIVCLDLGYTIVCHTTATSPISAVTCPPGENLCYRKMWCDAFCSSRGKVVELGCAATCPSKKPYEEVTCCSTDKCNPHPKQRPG

SMILES | composite z-score [1] | composite z-score [2] | composite z-score [3] | z-score [4] | composite z-score [5] | composite z-score [6] | composite z-score [7] | composite z-score [8] | composite z-score [9] | composite z-score [10] | composite z-score [11] | z-score [12] | composite z-score [13] | composite z-score [14] | composite z-score [15] | composite z-score [16] | composite z-score [17] | composite z-score [18] | composite z-score [19] | composite z-score [20]
C/C(=N\O)C(=O)NCCCCCNC(=O)OCc1ccccc1 | 0.807 | -0.186 | -0.472 | -0.508 (inactive) | 0.554 | 0.777 | 0.479 | 1.03 | 0.497 | 0.102 | 0.63 | -0.0365 | 0.516 | 0.169 | -0.269 | 0.0115 | -0.262 | 0.32 | 0.371 | 1.06
COc1ccc(-c2ccccc2[C@@H]2N[C@H](C(=O)O)CC[C@H]2C)cc1 | 0.0888 | -0.267 | -0.519 | -1.21 (inactive) | 0.262 | 0.387 | 0.418 | 0.336 | 0.526 | 0.135 | 0.404 | -0.388 | 0.594 | -0.27 | -0.699 | -0.0222 | 0.138 | 0.432 | 0.583 | 0.288
COCCOC(=O)N1C(=O)[C@@]2(c3cc(C#CCCO)ccc31)[C@H](c1ccc(OCCO)cc1)N1[C@H](c3ccccc3)[C@H](c3ccccc3)OC(=O)[C@H]1[C@@H]2C(=O)NC[C@H](O)c1ccccc1 | 1.3 | 0.0564 | -0.0641 | -0.6 (inactive) | 1.31 | 1 | 0.776 | 1.41 | 0.923 | 0.701 | 1.39 | -1.13 | 0.795 | 0.969 | 0.003 | -0.001 | -0.0904 | -0.213 | 1.29 | 1.05
COc1cccc([C@@H]2[C@@H](C)CC[C@H]3C(=O)N(C)[C@@H](C(C)C)C(=O)N23)c1 | 0.516 | -0.22 | -0.532 | 0.223 (inactive) | 0.266 | 0.649 | 0.418 | 0.472 | 0.782 | 0.428 | 0.148 | 0.512 | 0.375 | -0.169 | -0.562 | -0.204 | -0.0011 | -0.141 | 1.11 | 0.0641
O=C(NCc1ccccc1)c1ccc(Br)cc1[N+](=O)[O-] | 0.333 | -0.261 | -0.47 | 0.628 (inactive) | 0.39 | 0.215 | 0.425 | 0.494 | 0.346 | 0.31 | -0.0303 | -0.3 | 0.61 | 0.216 | 0.321 | -0.0462 | -0.141 | -0.318 | 0.0817 | 1.29
CC(C)[Si](OCCCNS(=O)(=O)c1ccc(Br)cc1)(C(C)C)C(C)C | 0.373 | 0.526 | 0.0951 | -0.619 (inactive) | 0.831 | 1.18 | 0.742 | 0.753 | 0.673 | -0.415 | 0.186 | -2.89 | 0.76 | 1.19 | -0.371 | 0.037 | -0.0553 | 0.0379 | 0.928 | -0.249
C=CC[C@]1(C(=O)N2CCCCC2)N=C(c2ccc(OCCCO)cc2)O[C@H]1c1ccccc1N=[N+]=[N-] | 1.55 | 1.26 | 1.42 | -0.461 (inactive) | 0.975 | 1.27 | 0.292 | 1.3 | -0.0913 | 1.06 | 0.796 | -0.668 | 0.218 | 2.16 | 0.994 | 0.0327 | 0.195 | -0.174 | 1.85 | 2.28
C=CCNC(=O)[C@H]1[C@@H]2C(=O)O[C@@H](c3ccccc3)[C@@H](c3ccccc3)N2[C@@H](c2ccccc2OCCO)[C@]12C(=O)N(C(=O)OCCOC)c1ccc(C#CCNC(N)=O)cc12 | 1.28 | 0.607 | 0.802 | -0.294 (inactive) | 0.471 | 0.843 | 0.158 | 0.507 | 0.111 | 0.889 | 0.0146 | -1.08 | 0.398 | 1.63 | 0.559 | -0.124 | -0.0011 | 0.672 | 1.23 | 1.81
Cc1cc(C)c(C(O)C2C=CC3C(=O)N(C)C(=O)C3N2N2CCCCC2)c(C)c1 (stereo not given) | 1.38 | 0.261 | 1.2 | 1.91 (inactive) | 1.07 | 1.31 | 0.641 | 1.35 | 0.384 | 1.36 | 1.37 | 0.186 | 0.314 | 1.75 | 0.22 | 0.0437 | 0.308 | 1.45 | 0.959 | 2.36
COc1cc(CO)cc(I)c1O[C@H]1C=C(C(=O)NCCO)C[C@@H](NCCc2c[nH]c3ccccc23)[C@@H]1O | 1 | 0.27 | 0.375 | -1.01 (inactive) | 1.06 | 0.433 | 0.666 | 1.05 | 0.4 | 1.22 | -0.552 | -2.76 | 0.688 | 0.228 | -0.56 | -0.0032 | 0.116 | 0.758 | 0.762 | 0.988
CO[C@H]1COC(=O)[C@@H](OCc2ccccc2)C=C[C@H](C)[C@@H](OC)COC(=O)[C@H](OCc2ccccc2)C=C[C@@H]1C | -0.0155 | -0.46 | -0.984 | -1.8 (inactive) | 0.181 | -0.0762 | -0.207 | 0.172 | 0.123 | -0.381 | -1.23 | 0.512 | 0.348 | -2.13 | -1.26 | -0.147 | -0.138 | -0.397 | -0.144 | -0.155
CCC#CCN(Cc1ccccc1Br)[C@H](/C=C/c1ccccc1)[C@@H](O)Cc1ccccc1 | 0.193 | 0.0099 | 1.28 | -1.89 (inactive) | -0.89 | -0.688 | -1.53 | -1.81 | -1.6 | 1.05 | -0.0687 | -2.58 | -0.635 | -0.481 | 0.402 | -0.152 | -0.138 | -0.326 | -0.613 | -0.0441
CC(=O)NCCCC[C@@H]1NC(=O)[C@@H]2C[C@H](C(=O)NCCCCCNC(=O)CS)[C@H](c3ccc(O)cc3)N2C1=O | 1.45 | -0.384 | 0.292 | -1.88 (inactive) | -0.282 | -0.631 | -0.817 | -0.781 | 0.527 | 0.247 | 0.364 | 1.22 | -0.293 | -0.592 | 0.503 | -0.221 | 0.0284 | -0.0315 | 0.0502 | -0.46
CO[C@H]1COC(=O)[C@H](CCSC)NC(=O)CC=C[C@@H](C)COC(=O)[C@@H](OCc2ccccc2)C=C[C@@H]1C | 0.979 | 0.981 | -1.41 | -0.342 (inactive) | 0.485 | 0.743 | 0.574 | 1.15 | 2 | 0.397 | -0.457 | -0.704 | 1.23 | -0.86 | -1.6 | -0.182 | -0.1 | -0.541 | -0.0258 | -0.414
COc1ccc([Si](C)(C)[C@H]2[C@H](CCO)O[C@@]3(C(=O)N(Cc4ccc(N5CCCCC5=O)cc4)c4ccccc43)[C@@H]2C)cc1 | 1.36 | 0.175 | 0.37 | 1.23 (inactive) | 0.345 | 0.642 | 0.122 | 0.55 | 0.236 | 0.766 | 0.247 | -4.77 | 0.139 | 1.49 | 1.02 | -0.116 | 0.0141 | 0.338 | 0.643 | 1.7
O=C1C2C=CC(C(O)C#Cc3ccccc3)N(Nc3ccccc3)C2C(=O)N1c1ccccc1 (stereo not given) | 1.66 | -0.0212 | 0.498 | 0.287 (inactive) | -0.102 | -0.208 | -0.512 | -0.445 | -0.572 | 0.687 | -0.369 | -0.049 | -0.365 | 0.482 | 0.373 | -0.096 | -0.16 | 0.839 | 0.945 | 0.472
O=C(NCC(F)(F)F)[C@@H]1c2ccccc2C(=O)N(Cc2ccccc2Cl)[C@H]1c1ccc(CO)cc1 | 1.68 | 0.624 | -0.363 | 0.632 (inactive) | -0.85 | -1.1 | -0.728 | -0.643 | -0.941 | -0.0121 | -0.804 | -1.03 | -1.44 | -0.483 | -0.135 | -0.147 | 0.245 | -0.0689 | -1.19 | -1.18
CCC1=C2CN(Cc3ccccc3Br)[C@@H]([C@@H](O)Cc3ccccc3)C2C=CCC1 (stereo not given in full) | 0.124 | -0.0181 | -0.311 | -2.14 (inactive) | 0.597 | 0.6 | 0.164 | 0.961 | 0.513 | 0.677 | 1.38 | -2.97 | 0.473 | 0.417 | -0.419 | -0.148 | -0.0709 | -0.278 | -0.131 | 0.616
